# Assay results: PubChem BioAssay AID686979 (National Center for Advancing Translational Sciences (NCATS), 2013)
# The campaign covered roughly 420,000 compounds. About 50,000 (12%) were called active. Where a call stands in place of a potency, no number is given. About 26% were inconclusive and are not listed. The sample holds actives, similar compounds and a random draw of the others, so the mix is not that of the screen. Calls come from the whole dose curve; as a rule, active = well fitted inhibition curve with a large enough effect; inconclusive = small, poorly fitted or top-dose-only effect; inactive = flat fitted curve, though single readings scatter.
# Test: qHTS for Inhibitors of human tyrosyl-DNA phosphodiesterase 1 (TDP1): qHTS in cells in presence of CPT; note: nearly all actives have a fitted effect of over 55% in size
# Details: chicken DT40 Tdp1-/-;hTDP1 cells + 20 nM CPT, ATP luminescence, 48 h; series mostly up to 46.2 µM
# Procedure, shortened: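 Cell growth measured by CellTiter-Glo luminescence after a minimum 48 h, 37 C compound exposure with 20 nM CPT in Tdp1-knockout DT40 cells stably expressing hTDP1, seeded 400/well; qHTS titration format.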
# Potency is the fitted concentration of half-maximal effect.
row,SMILES,Potency
1,CCOC(=O)c1oc2ccc(S(=O)(=O)n3nc(-c4ccccc4OC)cc3N)cc2c1C,18.4 µM (active)
2,Cc1ccc(S(=O)(=O)C2(S(=O)(=O)c3ccc(C)cc3)CCCC2)cc1,7.31 µM (active)
3,CCSc1nsc(NC(=O)Nc2ccccc2OC)n1,inactive
4,CC(C)(C)n1cnnc1Sc1ccc([N+](=O)[O-])cn1,inactive
5,O=C(CCCn1c(=O)[nH]c2cc(Cl)ccc2c1=O)NCCN1CCN(c2ccccc2)CC1,23.1 µM (active)
6,COc1cc(Cl)c(S(=O)(=O)N2CCN(Cc3ccc4c(c3)OCO4)CC2)cc1Cl,inactive
7,CC(=O)Oc1ccc2c(=O)oc(-c3ccc([N+](=O)[O-])cc3)nc2c1,inactive
8,Cc1cc(/C=C2/SC(=O)N(CC(=O)N3CCCC3)C2=O)c(C)n1C,inactive
9,CCOc1ccc(NC(=O)[C@H](C)NC(=O)C2CC(=O)N(c3ccc(OC)cc3)C2)cc1 (some centres undefined),inactive
10,O=C(COc1ccc(Cl)cc1)Nc1ccc2c(c1)OCO2,inactive
11,CCN1/C(=C/c2ccc3ccc(C)cc3[n+]2CC)Sc2ccccc21,2.06 µM (active)
12,Cc1ccnc(Nc2nc3ccccc3s2)n1,inactive
13,Cc1nn(C)c(Cl)c1CN1CCC(n2nccc2NC(=O)C2CCCC2)CC1,inactive
14,S=C(Nc1cccc(Cl)c1)Nc1ccc2cn[nH]c2c1,inactive
15,Cc1[nH]c(C)c(S(=O)(=O)N2CCN(c3cccc(C(F)(F)F)c3)CC2)c1C(=O)N1CCCCC1,14.6 µM (active)
16,N/C(Cc1ccc([N+](=O)[O-])cc1)=N\OC(=O)C1CCCCC1,inactive
17,COCc1ccc(C(=O)NC2CC(C)(C)Cc3c2cnn3-c2ccc(C)cc2)o1 (centres undefined),inactive
18,Cc1ccccc1Cn1nc(C)c(NC(=O)C(F)(F)F)c1C,inactive
19,COc1cccc(NC(=O)CCNS(=O)(=O)c2ccc3c(c2)oc(=O)n3C)c1,inactive
20,CCOc1cccc(/C=C/c2ccc3ccccc3n2)c1OC(C)=O,18.4 µM (active)
21,CNc1ccc(NC(C)=O)cc1[N+](=O)[O-],inactive
22,Nc1ccc(/C=C/c2ccnc3ccccc23)c([N+](=O)[O-])c1,11.2 µM (active)
23,CC1CCN(C(=O)c2ccc3c(c2)NC(=O)CN3)CC1,inactive
24,O=C(NCc1cccs1)c1ccc(CS(=O)Cc2ccccc2Cl)o1 (centres undefined),inactive
25,Fc1ccc(Nc2nnns2)cc1,inactive
26,CCOC(=O)C1(Cc2cccc(OC)c2)CCN(C(C)CC(C)(C)O)CC1 (centres undefined),inactive

row,SMILES,Potency
1,CCn1c2ccccc2c2nnc(N3CCN(c4cc(C)ccc4C)CC3)nc21,inactive
2,O=C(C[n+]1cc(Br)cc2ccccc21)c1ccc(F)cc1,14.1 µM (active)
3,Cc1csc(SCC(=O)Nc2ccc(C)c(S(=O)(=O)N(C)C)c2)n1,inactive
4,CC(=O)C(CC(=O)N1CCCC1)C(=O)Nc1ccc(Cl)cc1 (centres undefined),inactive
5,COc1ccc(C(=O)Nc2ccc(C(=O)NCC3CCCO3)cc2)c(OC)c1OC (centres undefined),inactive
6,O=C(COC(=O)c1cccnc1Cl)Nc1ccc(S(=O)(=O)N2CCOCC2)cc1,inactive
7,COCCNc1nc(N)c([N+](=O)[O-])c(N2CCCCCC2)n1,inactive
8,Cc1cc(C)cc(OCC(=O)OCC(=O)NC2CCCC2)c1,inactive
9,COc1ccc(C(=O)N(C)Cc2ccc(OC)c(OC)c2OC)cc1S(=O)(=O)N1CCOCC1,inactive
10,CCOC(=O)c1c(C)oc2cc(Br)c(OCC(N)=O)cc12,inactive
11,COc1cc(/C=N/NC(=O)c2cc(-c3ccccc3C)nc3ccccc23)cc(OC)c1O,5.8 µM (active)
12,COc1ccc(S(=O)(=O)N2CCCCC2)cc1C(=O)NC1CCS(=O)(=O)C1 (centres undefined),inactive
13,Cc1csc(NC(=O)c2ccc(C)s2)n1,inactive
14,COc1ccc(NC(=O)C2(C)Cc3c(-c4cccc(NC(C)=O)c4)ccnc3O2)cc1 (centres undefined),1.64 µM (active)
15,O=C(Nc1cccc(NC(=O)c2ccc(Br)cc2)c1)c1ccccc1,inactive
16,CC(C)(C)c1cc(C(=O)N/N=C/c2ccc([N+](=O)[O-])s2)n[nH]1,9.2 µM (active)
17,Cc1ccc(Nc2nc3ccccc3nc2-n2nc(C)cc2C)c(Cl)c1,inactive
18,CC1CCN(C(NC(=O)c2ccco2)C(=O)c2ccccc2)CC1 (centres undefined),inactive
19,Cc1c(C(=O)NC(C)C2CC3CCC2C3)cccc1[N+](=O)[O-] (centres undefined),inactive
20,Cc1ccc(CCNC(=O)c2ccc3c(c2)nc2n3CCC(C)C2)cc1 (centres undefined),inactive
21,Cc1nccn1CCCNC(=O)CC1C(=O)NCCN1Cc1ccc(Cl)c(F)c1 (centres undefined),inactive
22,O=C(NCCCn1ccnc1)Nc1ccc(Cl)cc1Cl,inactive
23,CCN(CC(=O)Nc1c(F)cccc1F)C(=O)c1ccc(Sc2nncn2C)c([N+](=O)[O-])c1,inactive
24,COC(=O)c1ccccc1NC(=O)C1CCN(S(=O)(=O)c2cc(OC)ccc2OC)CC1,23.1 µM (active)
25,CCCCN(C)CCNC(=O)C1CCCN(S(=O)(=O)c2cccc3nsnc23)C1 (centres undefined),inactive
26,O=C(CC1Oc2ccccc2NC1=O)NCCCN1CCN(Cc2ccccc2)CC1 (centres undefined),inactive

row,SMILES,Potency
1,COc1cc(Nc2nc(-c3ccc(OC)c(OC)c3)nc3ccccc23)cc(OC)c1,5.8 µM (active)
2,COC(=O)c1ccccc1NC(=S)NC(=O)c1ccccc1F,inactive
3,CC(=O)Nc1ccc(C(=O)CSc2nc3ccc(C)cc3[nH]2)cc1,inactive
4,Nc1nc(NC(=O)/C=C/c2ccccc2)nn1-c1ccccc1,inactive
5,COc1ccc(C(CC(=O)N2CCN(c3ccccc3)CC2)c2c(O)cc(OC)cc2OC)cc1 (centres undefined),inactive
6,NNC(=O)C1CCCn2c1nc1sc3c(c1c2=O)CCCC3 (centres undefined),inactive
7,CS(=O)(=O)N(Cc1nc2sc3c(c2c(=O)[nH]1)CCCC3)C1CCCCC1,20.6 µM (active)
8,N#CC1(C#N)C(C(=O)C23CC4CC(CC(C4)C2)C3)C12CCOCC2 (centres undefined),inactive
9,Cc1nc2cc(NCc3cccs3)ccc2n1C,inactive
10,O=C(Nc1cc(C(F)(F)F)ccc1Cl)c1ccc2c(c1)CCN2S(=O)(=O)c1ccccc1,18.4 µM (active)
11,CNC(=S)Nc1ccc([N+](=O)[O-])cc1,inactive
12,O=C(NCc1cccnc1)c1cc(S(=O)(=O)N2CCOCC2)c(Cl)cc1Cl,inactive
13,CCOc1ccc(NS(=O)(=O)c2ccc(OCC(=O)NCCCOC)cc2)cc1,inactive
14,COc1ccc(OC)c(NC(=O)Cc2cccs2)c1,inactive
15,COc1ccc(NC(=O)CN(C)C(=O)c2cc(C3CC3)nn2-c2ccccc2)cc1,inactive
16,Cc1nn2c(=O)cc(COC(=O)c3ccccc3NC(=O)COc3ccccc3C)nc2s1,inactive
17,COCCCN1C(=O)C(CC(=O)NCc2cccs2)CC(C(=O)N2CCOCC2)=C1C (centres undefined),inactive
18,Cc1ccc(OCc2cc(C(=O)N(C)CCn3ccnc3C)no2)cc1C,inactive
19,NC(=O)C1CCN(C(=O)/C(=C/c2ccco2)NC(=O)c2ccccc2)CC1,inactive
20,CC(Sc1nc2c([nH]c3ccccc32)c(=O)n1C)c1ccccc1 (centres undefined),11.6 µM (active)
21,COc1ccc(CCNC(=O)c2nnc(CS(=O)(=O)c3ccccc3)o2)cc1OC,inactive
22,O=C(Cc1ccc([N+](=O)[O-])cc1)Nc1ccc(C(=O)N2CCOCC2)cc1,inactive
23,CCNc1nc(NC(C)C)nc(OCCOC(=O)c2ccccc2)n1,inactive
24,CC1CCN(C2=NC(=O)/C(=C/c3cn[nH]c3-c3ccccc3)S2)CC1,inactive
25,Cc1ccc(S(=O)(=O)NCCSc2ccccc2)cc1[N+](=O)[O-],inactive
26,COc1ccc(NS(=O)(=O)c2cccc3nsnc23)cc1Cl,inactive

row,SMILES,Potency
1,Cc1cc(NC(=O)CCC2COc3ccccc3O2)no1 (centres undefined),inactive
2,NC(=O)Cn1cc(/C=N\NS(=O)(=O)c2ccccc2)c2ccccc21,inactive
3,CCOC(=O)C1=C(c2ccccc2)O/C(=C(/C(=O)OC)C(F)(F)F)S1,inactive
4,CCNC(=O)C1(C)CCCN(C(=O)c2ccc3ccccc3n2)C1 (centres undefined),inactive
5,Cc1ccc(F)cc1NC(=O)c1cccc(N(C)C)c1,inactive
6,Cn1c(=N)n(CC(O)c2cccs2)c2ccccc21 (centres undefined),inactive
7,CCOC(=O)C1CCN(C(=O)C2CCCN(S(=O)(=O)c3ccc(OC)c(Cl)c3)C2)CC1 (centres undefined),16.4 µM (active)
8,CSC(=S)N/N=C/c1c[nH]c2ccccc12,0.651 µM (active)
9,Cc1c[n+]([O-])ccc1[N+](=O)[O-],inactive
10,CCCCc1nn2c(=O)cc(COC(=O)c3cccc(NC(=O)COc4ccccc4)c3)nc2s1,inactive
11,O=C1O/C(=C\c2ccc(O)cc2)C(O)=C1c1ccc(O)cc1,inactive
12,CNc1ncnc2ccc(-c3cccc(NS(C)(=O)=O)c3)cc12,11.6 µM (active)
13,COc1ccc(Cl)cc1N(CC(=O)N1CCCCC1)S(C)(=O)=O,inactive
14,O=C(Nc1cc(F)ccc1F)c1ccc2c(=O)n3c(nc2c1)CCC3,inactive
15,S=C(Nc1ccc(Cl)cc1Cl)N1CCCC1,inactive
16,CCn1c(SCC(=O)NCC2CCCO2)nc2ccccc21 (centres undefined),inactive
17,COCc1cc(C)nc2sc(C(=O)NC3CCCCC3)c(N)c12,inactive
18,O=C(OCC(=O)N1CCCCCC1)c1cnc(Cl)c(Cl)c1,inactive
19,C[C@]12c3[nH]c4ccc(Cl)cc4c3CCN1C(=O)[C@@H](CC(=O)NCCCn1ccnc1)C[C@@H]2C(=O)N1CCOCC1,inactive
20,COc1ccc(NC(=O)c2cccc3c2C(=O)N(CC2CCCO2)C3)cc1OC (centres undefined),23.1 µM (active)
21,COC(=O)c1ccc(CSc2nc3ccccc3c(=O)n2-c2cccc(OC)c2)o1,20.6 µM (active)
22,Cc1coc(C)c1C(=O)CC1(O)C(=O)N(C)c2ccc(Cl)cc21 (centres undefined),inactive
23,COc1ccc(C(=O)Nc2ncc3c(n2)-c2ccccc2CC3)cc1,inactive
24,Fc1ccc2cnc(-c3ccccc3)cc2c1,inactive
25,O=C1OCCC1=COCCCCOC=C1CCOC1=O,inactive
26,CC(C)=C(NC(=O)c1ccco1)C(=O)NCCc1nc2ccccc2[nH]1,inactive
